Activity calls are given as the source filed them. Entries that show only a call come without a potency. Unless noted, calls come from the whole dose curve; as a rule, active = well fitted activation curve with a large enough effect in the repeat runs; inconclusive = weak or mixed curves; inactive = flat fitted curve, though single readings scatter.
Molecular target: KiSS-1 receptor (Homo sapiens) (UniProt Q969F8)
Test: Human kisspeptin (KISS1R) small molecule agonists, calcium flux assay in KISS1R-HEK293 cells (AID 1920064)
Conditions: KISS1R-HEK293, calcium flux fluorescence, agonist; series mostly up to 76.8 µM
Outline: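 HEK293 cells stably expressing human KISS1R were plated 18 h at 37 °C, loaded with calcium dye for 1 h at 37 °C, then given compound by pin tool. Fluorescence (Ex/Em 480/540) was read kinetically for 3 min.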

Sequence of KiSS-1 receptor (Homo sapiens) (Q969F8 whole entry, looked up): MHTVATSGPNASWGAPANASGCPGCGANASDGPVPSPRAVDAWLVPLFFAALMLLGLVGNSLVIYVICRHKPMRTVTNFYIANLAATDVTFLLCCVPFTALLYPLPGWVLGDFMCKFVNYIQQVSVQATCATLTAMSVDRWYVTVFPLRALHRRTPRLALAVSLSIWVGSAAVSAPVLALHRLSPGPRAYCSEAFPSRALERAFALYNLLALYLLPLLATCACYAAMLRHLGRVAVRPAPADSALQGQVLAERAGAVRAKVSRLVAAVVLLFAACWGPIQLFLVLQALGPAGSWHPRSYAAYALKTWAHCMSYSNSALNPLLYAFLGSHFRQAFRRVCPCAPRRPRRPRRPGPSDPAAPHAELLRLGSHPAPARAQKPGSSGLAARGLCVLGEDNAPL

SMILES | Potency | activation
COc1ccc(C(=O)/C(Br)=C\C(=O)O)cc1 | inactive | –
COc1ccc(-c2cc(=S)ss2)cc1 | inactive | –
O=C(CCCCCCC(=O)Nc1ccccc1)NO | inactive | –
c1cc(CN2CCCCC2)cc(OCCCNc2nc3ccccc3s2)c1 | inactive | –
O=c1[nH]c2ccccc2n1CCCN1CCN(C(c2ccccc2)c2ccccc2)CC1 | inactive | –
Cc1ccc(O)c(C(C)(C)C)c1 | inactive | –
O=C(OC[C@H]1O[C@@H](OC(=O)c2cc(O)c(O)c(OC(=O)c3cc(O)c(O)c(O)c3)c2)[C@H](OC(=O)c2cc(O)c(O)c(OC(=O)c3cc(O)c(O)c(O)c3)c2)[C@@H](OC(=O)c2cc(O)c(O)c(OC(=O)c3cc(O)c(O)c(O)c3)c2)[C@@H]1OC(=O)c1cc(O)c(O)c(OC(=O)c2cc(O)c(O)c(O)c2)c1)c1cc(O)c(O)c(OC(=O)c2cc(O)c(O)c(O)c2)c1 | – | -0.551% [at 15.8 µM] (inactive)
COc1cc(Nc2c(C#N)cnc3cc(OCCCN4CCN(C)CC4)c(OC)cc23)c(Cl)cc1Cl | inactive | –
N[C@@H](C(=O)N[C@@H]1C(=O)N2C(C(=O)O)=C(Cl)CS[C@H]12)c1ccccc1 | – | -2.2% [at 6.97 µM] (inactive)
CCCC(=O)O[C@]1(C(=O)CCl)[C@@H](C)C[C@H]2[C@@H]3CCC4=CC(=O)C=C[C@]4(C)[C@@]3(F)C(=O)C[C@@]21C | inactive | –
Cc1cccc(O)c1N | inactive | –
CCN(CC)c1ccc(C(=C2C=CC(=[N+](CC)CC)C=C2)c2cc(S(=O)(=O)O)ccc2S(=O)(=O)[O-])cc1 | inactive | –
Cc1cc(O)c2c(c1)C(=O)c1cc(O)cc(O)c1C2=O | inactive | –
O=C1Cc2cc(CCN3CCN(c4nsc5ccccc45)CC3)c(Cl)cc2N1 | inactive | –
COc1ccccc1OCCNCC(O)COc1cccc2[nH]c3ccccc3c12 (stereo not given) | inactive | –
O=c1cc(-c2ccc(O)cc2)oc2cc(O)cc(O)c12 | inactive | –
CCCCCCCC/C=C/CCCCCCCC1=NCCN1CCO | inactive | –
CC1=NN(c2cc(Cl)c(S(=O)(=O)O)cc2Cl)C(=O)C1N=Nc1ccc(S(=O)(=O)O)cc1 (stereo not given) | inactive | –
CN(C)CC/C=C1\c2ccccc2Sc2ccc(Cl)cc21 | inactive | –
C(=C(c1ccccc1)c1ccccc1)c1ccccc1 | inactive | –

SMILES | Potency | activation
NC(=O)C1(N2CCCCC2)CCN(CCCN2c3ccccc3CCc3ccc(Cl)cc32)CC1 | inactive | –
O=C1c2ccccc2C(=O)c2c(O)c(O)cc(O)c21 | inactive | –
CCCCCCCCNC(C)C(O)c1ccc(SC(C)C)cc1 (stereo not given) | inactive | –
CN1CCCC(CC2c3ccccc3Sc3ccccc32)C1 (stereo not given) | inactive | –
CCOc1ccc2nc3cc(N)ccc3c(N)c2c1 | inactive | –
CC1=NN(c2ccc(S(=O)(=O)O)cc2)C(=O)C1N=Nc1ccccc1 (stereo not given) | inactive | –
Nc1ccc(N)c2c1C(=O)c1ccccc1C2=O | inactive | –
CNCC[C@@H](Oc1ccccc1C)c1ccccc1 | inactive | –
COc1cc([N+](=O)[O-])ccc1N | inactive | –
Cc1c(C(=O)NN2CCCCC2)nn(-c2ccc(Cl)cc2Cl)c1-c1ccc(Cl)cc1 | inactive | –
CSc1ccc(/C=C2/C(C)=C(CC(=O)O)c3cc(F)ccc32)cc1 | inactive | –
CC(C)C(OC(=O)c1ccccc1)C(C)(C)COC(=O)c1ccccc1 (stereo not given) | inactive | –
CN(C)C(=O)NC1(c2ccccc2)CCN(CCC[C@]2(c3ccc(Cl)c(Cl)c3)CCCN(C(=O)c3ccccc3)C2)CC1 | – | 0.0463% [at 15.8 µM] (inactive)
Clc1ccc(Cn2c(CN3CCCC3)nc3ccccc32)cc1 | inactive | –
O=C1CCCCCN1SSN1CCCCCC1=O | inactive | –
CC(COc1ccc(C(C)(C)C)cc1)OS(=O)OCCCl (stereo not given) | inactive | –
c1ccc(-c2ccc(C(c3ccccc3)n3ccnc3)cc2)cc1 (stereo not given) | inactive | –
Cc1onc(-c2c(Cl)cccc2Cl)c1C(=O)N[C@@H]1C(=O)N2[C@@H]1SC(C)(C)[C@@H]2C(=O)O | inactive | –
Cc1ccc(N/N=c2\c(=O)cc/c(=N\Nc3ccc(S(=O)(=O)O)cc3)c2=O)c(C)c1 | inactive | –
CCCCC(CC)CN1CN(CC(CC)CCCC)CC(C)(N)C1 (stereo not given) | inactive | –

Tested on: not listed separately
Test: G protein-coupled receptor (GPCR) small molecule agonists, calcium flux assay: HEK293 wild type cell line counter screen (AID 1920065; calls by dose curve)
Conditions: HEK293 WT calcium flux, fluorescence, agonist mode; series mostly up to 57.6 µM
Outline: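 Cells were plated and cultured 18 h at 37 C/5% CO2, then loaded with calcium dye for 1 h at 37 C. Compounds in DMSO were pin-transferred in agonist mode, and fluorescence (Ex/Em 480/540) was read kinetically for 3 min at 1 s intervals.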

SMILES | Potency | activation
COc1ccc(C(=O)/C(Br)=C\C(=O)O)cc1 | inactive | –
COc1ccc(-c2cc(=S)ss2)cc1 | inactive | –
O=C(CCCCCCC(=O)Nc1ccccc1)NO | inactive | –
c1cc(CN2CCCCC2)cc(OCCCNc2nc3ccccc3s2)c1 | inactive | –
O=c1[nH]c2ccccc2n1CCCN1CCN(C(c2ccccc2)c2ccccc2)CC1 | inactive | –
Cc1ccc(O)c(C(C)(C)C)c1 | inactive | –
O=C(OC[C@H]1O[C@@H](OC(=O)c2cc(O)c(O)c(OC(=O)c3cc(O)c(O)c(O)c3)c2)[C@H](OC(=O)c2cc(O)c(O)c(OC(=O)c3cc(O)c(O)c(O)c3)c2)[C@@H](OC(=O)c2cc(O)c(O)c(OC(=O)c3cc(O)c(O)c(O)c3)c2)[C@@H]1OC(=O)c1cc(O)c(O)c(OC(=O)c2cc(O)c(O)c(O)c2)c1)c1cc(O)c(O)c(OC(=O)c2cc(O)c(O)c(O)c2)c1 | – | 0.5% [at 11.8 µM] (inactive)
COc1cc(Nc2c(C#N)cnc3cc(OCCCN4CCN(C)CC4)c(OC)cc23)c(Cl)cc1Cl | inactive | –
N[C@@H](C(=O)N[C@@H]1C(=O)N2C(C(=O)O)=C(Cl)CS[C@H]12)c1ccccc1 | – | -0.0598% [at 5.23 µM] (inactive)
CCCC(=O)O[C@]1(C(=O)CCl)[C@@H](C)C[C@H]2[C@@H]3CCC4=CC(=O)C=C[C@]4(C)[C@@]3(F)C(=O)C[C@@]21C | inactive | –
Cc1cccc(O)c1N | inactive | –
CCN(CC)c1ccc(C(=C2C=CC(=[N+](CC)CC)C=C2)c2cc(S(=O)(=O)O)ccc2S(=O)(=O)[O-])cc1 | inactive | –
Cc1cc(O)c2c(c1)C(=O)c1cc(O)cc(O)c1C2=O | inactive | –
O=C1Cc2cc(CCN3CCN(c4nsc5ccccc45)CC3)c(Cl)cc2N1 | inactive | –
COc1ccccc1OCCNCC(O)COc1cccc2[nH]c3ccccc3c12 (stereo not given) | inactive | –
O=c1cc(-c2ccc(O)cc2)oc2cc(O)cc(O)c12 | inactive | –
CCCCCCCC/C=C/CCCCCCCC1=NCCN1CCO | inactive | –
CC1=NN(c2cc(Cl)c(S(=O)(=O)O)cc2Cl)C(=O)C1N=Nc1ccc(S(=O)(=O)O)cc1 (stereo not given) | inactive | –
CN(C)CC/C=C1\c2ccccc2Sc2ccc(Cl)cc21 | inactive | –
C(=C(c1ccccc1)c1ccccc1)c1ccccc1 | inactive | –

SMILES | Potency | activation
NC(=O)C1(N2CCCCC2)CCN(CCCN2c3ccccc3CCc3ccc(Cl)cc32)CC1 | inactive | –
O=C1c2ccccc2C(=O)c2c(O)c(O)cc(O)c21 | inactive | –
CCCCCCCCNC(C)C(O)c1ccc(SC(C)C)cc1 (stereo not given) | inactive | –
CN1CCCC(CC2c3ccccc3Sc3ccccc32)C1 (stereo not given) | inactive | –
CCOc1ccc2nc3cc(N)ccc3c(N)c2c1 | inactive | –
CC1=NN(c2ccc(S(=O)(=O)O)cc2)C(=O)C1N=Nc1ccccc1 (stereo not given) | inactive | –
Nc1ccc(N)c2c1C(=O)c1ccccc1C2=O | inactive | –
CNCC[C@@H](Oc1ccccc1C)c1ccccc1 | inactive | –
COc1cc([N+](=O)[O-])ccc1N | inactive | –
Cc1c(C(=O)NN2CCCCC2)nn(-c2ccc(Cl)cc2Cl)c1-c1ccc(Cl)cc1 | inactive | –
CSc1ccc(/C=C2/C(C)=C(CC(=O)O)c3cc(F)ccc32)cc1 | inactive | –
CC(C)C(OC(=O)c1ccccc1)C(C)(C)COC(=O)c1ccccc1 (stereo not given) | inactive | –
CN(C)C(=O)NC1(c2ccccc2)CCN(CCC[C@]2(c3ccc(Cl)c(Cl)c3)CCCN(C(=O)c3ccccc3)C2)CC1 | – | 0.0814% [at 11.8 µM] (inactive)
Clc1ccc(Cn2c(CN3CCCC3)nc3ccccc32)cc1 | inactive | –
O=C1CCCCCN1SSN1CCCCCC1=O | inactive | –
CC(COc1ccc(C(C)(C)C)cc1)OS(=O)OCCCl (stereo not given) | inactive | –
c1ccc(-c2ccc(C(c3ccccc3)n3ccnc3)cc2)cc1 (stereo not given) | inactive | –
Cc1onc(-c2c(Cl)cccc2Cl)c1C(=O)N[C@@H]1C(=O)N2[C@@H]1SC(C)(C)[C@@H]2C(=O)O | inactive | –
Cc1ccc(N/N=c2\c(=O)cc/c(=N\Nc3ccc(S(=O)(=O)O)cc3)c2=O)c(C)c1 | inactive | –
CCCCC(CC)CN1CN(CC(CC)CCCC)CC(C)(N)C1 (stereo not given) | inactive | –

— PubChem BioAssay (Tox21)
